# Where “and” joins values, the source holds several entries; their conditions need not be identical. Identical values can stand only once. Results filed as inconclusive are left out. A number with no mark means an inactive call. Calls of active or inactive are those of the source. Calls follow the shape of the dose curve; as a rule, active = well fitted curve in the direction sought with a large enough effect; inconclusive = small, poorly fitted or top-dose-only effect, or another doubt; inactive = no such curve, though single readings can be large; an effect the other way counts as inactive or inconclusive.
# What was measured:
# [1] = Viability qHTS for spleen associated tyrosine kinase inhibitor (SYKi) drug resistant MV4-11 cells (AID 1963824); also: nearly all actives have a fitted effect of over 35% in size
# Method in brief: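 CellTiter-Glo luminescence, read 10 min after reagent addition, reports viability after a 72 hr compound exposure. Cells are an MV4-11 line made resistant to SYK inhibition, seeded at 500 per well onto compound-containing plates.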
# [2] = Cellular viability qHTS for adrenocortical cancer (ACC) cell line SW-13 (AID 1963989); conditions: SW-13 ACC cells viability, CellTiter-Glo, 48 h; activity (max response): stronger effect = lower value; also: nearly all actives have a fitted effect of over 65% in size;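 as to activity (max response): cells grown in serum-free medium with ITS supplement; % is scaled to controls: 0 for no effect and ±100 for the full control effect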
# Method in brief: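 Compound titrations (up to 46 uM final, in DMSO) were applied to SW-13 cells for 48 h at 37C/5% CO2. Reading used CellTiter-Glo after 20 min at room temperature; fitted curves yielded IC50 and efficacy.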
# [3] = Quantitative highthroughput screen to assess conditional lethalithy of P12 Ichikawa cells grown in Human Plasma-Like Medium with dialyzed fetal bovine serum (HPLM+ds) (AID 1963879); conditions: Potency: viability; also: nearly all actives have a fitted effect of over 35% in size; as to Viability: series mostly up to about 46 µM
# Method in brief: (§1)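 Each medium arm—HPLM with 10% dialyzed FBS, or RPMI1640 with 5 mM glucose and 10% untreated or dialyzed FBS—was screened against an 11-point, 3-fold compound titration for 48 h at 37 °C, with CellTiter-Glo luminescence as endpoint.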
# [4] = Quantitative highthroughput screen to assess conditional lethalithy of P12 Ichikawa cells grown in RPMI1640 with dialyzed fetal bovine serum (RPMI+ds) (AID 1963880); conditions: Potency: P12-Ichikawa viability; also: nearly all actives have a fitted effect of over 35% in size;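 as to Viability: 100% = DMSO wells and 0% = empty wells on each plate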
# Method in brief: as §1
# [5] = Quantitative highthroughput screen to assess conditional lethalithy of SEM cells grown in Human Plasma-Like Medium with dialyzed fetal bovine serum (HPLM+ds) (AID 1963882); also: nearly all actives have a fitted effect of over 35% in size; as to Viability: series mostly up to about 46 µM
# Method in brief: as §1
# [6] = Quantitative highthroughput screen to assess conditional lethalithy of SEM cells grown in RPMI1640 with unreated serum (RPMI+s) (AID 1963883); also: nearly all actives have a fitted effect of over 35% in size;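 as to Viability: 100% = DMSO wells and 0% = empty wells without cells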
# Method in brief: as §1
# [7] = Quantitative highthroughput screen to assess conditional lethalithy of SEM cells grown in RPMI1640 with dialyzed fetal bovine serum (RPMI+ds) (AID 1963884); also: nearly all actives have a fitted effect of over 35% in size;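 as to Viability: series mostly up to about 46 µM; 100% = DMSO control wells and 0% = empty wells without cells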
# Method in brief: as §1
# [8] = Cellular viability qHTS for adrenocortical cancer (ACC) cell line NCI-H295R (AID 1963990); also: nearly all actives have a fitted effect of over 60% in size
# Method in brief: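 Readout: CellTiter-Glo luminescence, 20 min RT. Exposure: 48 h, 37C/5% CO2. Cells: NCI-H295R, ITS-DMEM serum-free. Range: up to 46 uM. Analysis: 4PL fit, IC50 plus efficacy.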
# [9] = Quantitative highthroughput screen to assess conditional lethalithy of P12 Ichikawa cells grown in RPMI1640 with untreated serum (RPMI+s) (AID 1963881); conditions: Potency: viability; also: nearly all actives have a fitted effect of over 35% in size
# Method in brief: as §1
# Potency is read from the fitted curve at half-maximal effect.
structure (smiles),measurement,setting,value
FC(F)(F)C(F)(F)C(F)(F)C(F)(F)C(F)(F)C(F)(F)C(F)(F)C(F)(F)Br,Potency,[1],inactive
same,activity (max response),[2],7.96%
N=C(N)c1ccc(OCCCCCOc2ccc(C(=N)N)cc2)cc1,Potency,[1],4.22 µM (active) and 1.66 µM (active)
same,Potency,[3],inactive
same,Potency,[4],inactive
same,Potency,[2],16.4 µM (active) and 15.8 µM (active)
Cc1cc(-c2ccc(CC(=O)Nc3ccc(-c4cccnc4)cc3)cc2)ccn1,Potency,[1],11.8 µM (active)
same,Potency,[3],6.62 µM (active)
same,Potency,[4],10.5 µM (active)
same,Potency,[5],6.62 µM (active)
same,Potency,[6],10.5 µM (active)
same,Potency,[7],8.33 µM (active)
same,activity (max response),[2],-19.6%
same,Potency,[8],inactive
CN1CCc2c(n(Cc3ccc(C(=O)NO)cc3)c3ccccc23)C1,Potency,[1],18.6 µM (active)
same,Potency,[5],26.4 µM (active)
same,Potency,[6],23.5 µM (active)
same,Potency,[8],25.1 µM (active)
O=C(Nc1cnn2ccc(N3CCC[C@@H]3c3cc(F)ccc3F)nc12)N1CC[C@H](O)C1,Potency,[1],inactive
same,activity (max response),[2],-2.6%
COc1ccc2c(c1)CC[C@@H](CN(C)CC(=O)O)[C@H]2c1ccccc1,Potency,[1],inactive
same,Potency,[3],2.64 µM (active)
same,Potency,[9],2.64 µM (active)
same,Potency,[5],2.35 µM (active)
same,Potency,[6],2.64 µM (active)
same,activity (max response),[2],12.6%
same,Potency,[8],inactive
O=c1ncn2nc(Sc3ccc(F)cc3F)ccc2c1-c1c(Cl)cccc1Cl,Potency,[1],8.2 µM (active)
same,Potency,[6],16.6 µM (active)
same,activity (max response),[2],-0.752%
same,Potency,[8],inactive
Cc1cc(Nc2cc(NC(=O)c3c(Cl)cccc3Cl)ccn2)nc(N)n1,Potency,[1],0.164 µM (active)
same,Potency,[4],1.18 µM (active)
same,Potency,[8],7.08 µM (active)
Nc1nc(N)c2nc(CNc3ccc(C(=O)NC(CCC(=O)O)C(=O)O)cc3)cnc2n1 (stereo unspecified),Potency,[1],0.0148 µM (active)
same,Potency,[6],0.0418 µM (active)
CN1CCc2c(c3ccccc3n2Cc2ccc(C(=O)NO)cc2)C1,Potency,[1],14.8 µM (active)
same,Potency,[4],inactive
same,Potency,[9],13.2 µM (active)
same,Potency,[5],11.8 µM (active)
same,Potency,[8],28.2 µM (active)
O=C(CCCN1CCN(c2ccc(F)cc2)CC1)NC1c2ccccc2CSc2ccccc21 (stereo unspecified),Potency,[1],14.6 µM (active)
same,Potency,[5],inactive
same,activity (max response),[2],-20.8%
C[C@@]1(c2ncncc2F)NC(=O)c2cc(-c3cn[nH]c3)ccc21,Potency,[1],20.9 µM (active)
same,activity (max response),[2],-10.1%
Cc1c(C(=O)NN2CCCCC2)nn(-c2ccc(Cl)cc2Cl)c1-c1ccc(Cl)cc1,Potency,[1],23.7 µM (active)
same,Potency,[4],3.32 µM (active)
same,Potency,[5],inactive
same,Potency,[6],inactive
same,Potency,[2],28.2 µM (active)
same,Potency,[8],20.6 µM (active) and 28.2 µM (active)
CCCCNc1c(C(=O)OCC)c(C)nc2c1cnn2CC,Potency,[1],inactive
same,activity (max response),[2],-16.9%
COc1cc(S(C)(=O)=O)ccc1Nc1nc2ccc(-c3ccc(NC(=O)[C@H](C)c4ccc(F)cc4)cc3)cn2n1,Potency,[1],0.468 µM (active)
same,activity (max response),[2],-19.6%
Nc1nc2c(c(=O)[nH]1)N(C=O)[C@H](CNc1ccc(C(=O)N[C@@H](CCC(=O)O)C(=O)O)cc1)CN2,Potency,[1],inactive
same,Potency,[3],2.96 µM (active)
same,Potency,[4],3.32 µM (active)
same,Potency,[9],2.64 µM (active)
same,Potency,[5],inactive
same,Potency,[7],inactive
same,activity (max response),[2],4.65%
same,Potency,[8],inactive
CCOCc1nc2c(N)nc3ccccc3c2n1CC(C)(C)O,Potency,[1],18.6 µM (active)
same,activity (max response),[2],-23.1%
CCN1CCC(n2cc(CNc3cc(Cl)c4ncc(C#N)c(Nc5ccc(F)c(Cl)c5)c4c3)nn2)CC1,Potency,[1],11.6 µM (active)
same,Potency,[3],4.18 µM (active)
same,Potency,[9],18.7 µM (active)
same,Potency,[5],18.7 µM (active)
same,Potency,[6],3.32 µM (active)
same,Potency,[7],13.2 µM (active)
same,Potency,[8],31.6 µM (active)
N#CNC(=NCCCCCCOc1ccc(Cl)cc1)Nc1ccncc1,Potency,[1],0.0042 µM (active)
same,Potency,[4],0.0019 µM (active)
same,Potency,[9],0.0026 µM (active)
same,Potency,[5],inactive
same,Potency,[6],inactive
same,Potency,[7],inactive
same,Potency,[2],0.0398 µM (active)
same,Potency,[8],0.0158 µM (active)
CN(CC(=O)N(Cc1ccc(C2CCCCC2)cc1)c1ccc(C(=O)O)c(O)c1)S(=O)(=O)c1c(F)c(F)c(F)c(F)c1F,Potency,[1],2.63 µM (active)
same,Potency,[3],20.9 µM (active)
same,Potency,[6],16.6 µM (active)
CC1(COc2ccc3c(c2)ncn3-c2ccc3cccc(N4CCC(N)CC4)c3n2)COC1,Potency,[1],11.6 nM (active) and 10.5 nM (active)
same,Potency,[3],10.5 µM (active)
same,Potency,[6],0.0209 µM (active)
same,Potency,[2],25.1 µM (active)
same,Potency,[8],14.1 µM (active)
CNC(=O)c1ccccc1Nc1nc(Nc2ccc(N3CCOCC3)cc2OC)ncc1Cl,Potency,[1],326 nM (active) and 296 nM (active)
same,Potency,[3],8.33 µM (active)
same,Potency,[9],6.62 µM (active)
same,Potency,[5],2.09 µM (active)
same,Potency,[6],1.87 µM (active)
same,Potency,[2],5.62 µM (active)
same,Potency,[8],0.631 µM (active)
